Measurements published in ChEMBL document CHEMBL3988442, “University of Dundee, Small-Polar-MMV Screening Library” (2021).
For some of these results: Potency and affinity values are given separately.

What was measured:
Set-up in all cases: scale not given: direction of the effect not stated beside the values
[1] = target: Protein translocase subunit SecA (Escherichia coli (strain K12)) (UniProt P10408); assay: Assay to Identify E. coli SecA ATPase Inhibitors; type: functional; conditions: 30 µM
Protein translocase subunit SecA (Escherichia coli (strain K12)), sequence (P10408 whole entry): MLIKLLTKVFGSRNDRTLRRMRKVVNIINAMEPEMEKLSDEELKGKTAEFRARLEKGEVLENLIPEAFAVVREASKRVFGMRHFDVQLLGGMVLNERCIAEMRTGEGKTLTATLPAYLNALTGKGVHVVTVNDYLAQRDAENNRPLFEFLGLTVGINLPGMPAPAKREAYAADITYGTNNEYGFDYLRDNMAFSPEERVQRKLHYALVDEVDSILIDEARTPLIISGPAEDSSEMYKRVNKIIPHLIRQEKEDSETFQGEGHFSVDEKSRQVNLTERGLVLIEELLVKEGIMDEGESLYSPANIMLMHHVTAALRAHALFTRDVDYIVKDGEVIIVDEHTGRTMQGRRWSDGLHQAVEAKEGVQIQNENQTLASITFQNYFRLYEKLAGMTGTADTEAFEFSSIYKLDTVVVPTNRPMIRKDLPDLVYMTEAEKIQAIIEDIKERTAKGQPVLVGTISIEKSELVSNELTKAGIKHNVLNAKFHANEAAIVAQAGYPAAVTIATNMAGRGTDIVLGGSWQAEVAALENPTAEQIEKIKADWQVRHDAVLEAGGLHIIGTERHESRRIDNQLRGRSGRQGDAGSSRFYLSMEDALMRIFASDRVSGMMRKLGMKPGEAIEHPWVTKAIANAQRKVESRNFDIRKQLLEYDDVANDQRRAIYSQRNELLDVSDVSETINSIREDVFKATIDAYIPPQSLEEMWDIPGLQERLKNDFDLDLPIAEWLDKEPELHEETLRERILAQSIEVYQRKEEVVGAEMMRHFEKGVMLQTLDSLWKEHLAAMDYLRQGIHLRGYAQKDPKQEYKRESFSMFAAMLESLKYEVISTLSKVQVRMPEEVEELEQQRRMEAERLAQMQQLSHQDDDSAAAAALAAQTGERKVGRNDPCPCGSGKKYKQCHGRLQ

[2] = target: T1, Ubiquitin-activating enzyme e1, putative (Leishmania donovani (strain BPK282A1)) (UniProt E9BSI1); assay: Leishmania donovani Ubiquitin Activating Enzyme (LdE1); type: functional; conditions: 30 µM
T1 sequence (whole entry): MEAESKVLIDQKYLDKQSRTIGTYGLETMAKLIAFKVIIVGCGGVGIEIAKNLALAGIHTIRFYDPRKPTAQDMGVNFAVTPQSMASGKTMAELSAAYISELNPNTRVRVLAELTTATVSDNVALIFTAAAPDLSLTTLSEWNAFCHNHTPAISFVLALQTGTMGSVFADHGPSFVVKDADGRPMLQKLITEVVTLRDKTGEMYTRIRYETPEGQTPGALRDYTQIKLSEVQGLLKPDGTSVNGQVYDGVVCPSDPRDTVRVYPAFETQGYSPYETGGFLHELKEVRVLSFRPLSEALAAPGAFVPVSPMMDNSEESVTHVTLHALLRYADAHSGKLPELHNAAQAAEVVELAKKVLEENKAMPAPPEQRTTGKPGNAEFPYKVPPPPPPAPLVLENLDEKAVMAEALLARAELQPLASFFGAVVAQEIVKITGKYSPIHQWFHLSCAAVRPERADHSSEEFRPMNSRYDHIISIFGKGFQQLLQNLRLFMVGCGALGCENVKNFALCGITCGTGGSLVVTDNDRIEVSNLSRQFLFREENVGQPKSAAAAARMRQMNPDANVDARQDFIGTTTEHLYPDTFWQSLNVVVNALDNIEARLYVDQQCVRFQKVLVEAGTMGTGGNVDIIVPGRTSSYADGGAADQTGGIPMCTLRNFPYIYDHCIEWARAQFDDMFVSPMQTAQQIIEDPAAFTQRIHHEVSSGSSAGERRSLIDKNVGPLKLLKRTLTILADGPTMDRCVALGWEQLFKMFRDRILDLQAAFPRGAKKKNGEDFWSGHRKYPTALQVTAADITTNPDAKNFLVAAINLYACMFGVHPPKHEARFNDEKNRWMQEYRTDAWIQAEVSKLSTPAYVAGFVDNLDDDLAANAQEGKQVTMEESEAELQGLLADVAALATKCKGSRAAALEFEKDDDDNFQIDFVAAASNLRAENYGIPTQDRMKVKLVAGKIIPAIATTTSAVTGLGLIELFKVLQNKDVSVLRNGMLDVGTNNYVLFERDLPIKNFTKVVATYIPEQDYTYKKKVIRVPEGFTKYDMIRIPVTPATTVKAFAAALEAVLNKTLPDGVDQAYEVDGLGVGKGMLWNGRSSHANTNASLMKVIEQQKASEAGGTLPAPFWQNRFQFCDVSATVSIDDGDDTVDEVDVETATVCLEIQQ

[3] = target: AMP-activated protein kinase, AMPK (Homo sapiens) (UniProt P54646+O43741+P54619+Q9UGJ0+Q9Y478+Q13131+Q9UGI9); assay: AMP-dependent Kinase enzyme assay. An in vitro enzyme assay that detects ADP turnover that is directly proportional to AMPK activity. This uses naive AMPK that is activated during the assay with MK-8722; type: functional; conditions: 30 µM
[4] = target: Sialic acid-binding Ig-like lectin 9 (Homo sapiens) (UniProt Q9Y336); assay: Hs-Siglec9 ALPHAscreen SOP 20170721; conditions: 10 µM
Sialic acid-binding Ig-like lectin 9 (Homo sapiens), sequence (Q9Y336 whole entry): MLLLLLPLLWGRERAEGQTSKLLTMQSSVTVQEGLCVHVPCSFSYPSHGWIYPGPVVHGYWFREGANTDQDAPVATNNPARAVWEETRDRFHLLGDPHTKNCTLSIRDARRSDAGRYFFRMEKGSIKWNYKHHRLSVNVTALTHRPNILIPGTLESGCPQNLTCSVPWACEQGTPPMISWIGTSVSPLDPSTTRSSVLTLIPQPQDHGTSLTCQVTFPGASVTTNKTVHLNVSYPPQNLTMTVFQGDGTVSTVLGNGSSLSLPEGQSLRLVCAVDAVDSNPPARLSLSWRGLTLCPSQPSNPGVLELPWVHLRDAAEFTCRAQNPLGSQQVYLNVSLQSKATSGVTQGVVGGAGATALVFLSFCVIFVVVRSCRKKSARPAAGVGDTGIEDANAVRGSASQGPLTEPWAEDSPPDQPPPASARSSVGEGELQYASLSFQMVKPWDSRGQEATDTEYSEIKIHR

Trypanosoma cruzi = assay: Trypanosoma cruzi phosphomannomutase and mannose-1-phosphate guanylyltransferase assay; type: functional; conditions: 10 µM
[5] = target: T2, Arginase-2, mitochondrial (Homo sapiens) (UniProt P78540); assay: in vitro enzyme assay to detect the production of urea directly proportional to the activity of Arginase II; type: functional; conditions: 33.3 µM; note: in the data most compounds retested in dose-response had high values
T2 sequence (whole entry): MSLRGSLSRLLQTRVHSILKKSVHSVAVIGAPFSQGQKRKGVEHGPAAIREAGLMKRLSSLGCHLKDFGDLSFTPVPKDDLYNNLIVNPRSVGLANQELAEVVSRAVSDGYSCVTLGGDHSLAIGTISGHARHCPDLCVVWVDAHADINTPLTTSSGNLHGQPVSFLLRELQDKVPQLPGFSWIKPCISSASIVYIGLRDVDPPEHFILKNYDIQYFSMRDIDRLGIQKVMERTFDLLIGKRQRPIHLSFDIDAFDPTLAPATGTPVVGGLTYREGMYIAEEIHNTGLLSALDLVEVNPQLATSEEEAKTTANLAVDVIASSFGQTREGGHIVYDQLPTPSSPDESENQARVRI

[6] = target: T3, Proteasome subunit beta (Trypanosoma cruzi) (UniProt O96673); assay: Trypanosoma cruzi proteasome chymotrypsin-like activity (TcProtChymo) assay.; note: in the data most compounds retested in dose-response had high values; type: functional; conditions: 9.37 µM
T3 sequence (whole entry): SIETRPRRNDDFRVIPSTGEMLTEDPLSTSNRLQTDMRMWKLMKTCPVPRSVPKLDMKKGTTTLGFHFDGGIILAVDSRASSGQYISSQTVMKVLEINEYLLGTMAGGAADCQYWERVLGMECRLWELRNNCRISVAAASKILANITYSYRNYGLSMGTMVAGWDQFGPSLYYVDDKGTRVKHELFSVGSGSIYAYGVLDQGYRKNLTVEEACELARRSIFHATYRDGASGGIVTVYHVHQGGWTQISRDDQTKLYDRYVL

Homo sapiens = species: Homo sapiens; assay: To identify inhibition of the IFN signalling (Jak-Stat) pathway via expression of an eGFP reporter gene under the control of an IFN-stimulated response element (ISRE) containing MxA promoter.; type: functional; conditions: 30 µM
[7] = target: T4, Tyrosyl-tRNA synthetase, putative (Trypanosoma cruzi (strain CL Brener)) (UniProt Q4DSP6); assay: Trypanosoma cruzi tyrosyl tRNA synthetase (TcYRS) _High Tyrosine SOP; type: functional; conditions: 30 µM; note: in the data most compounds retested in dose-response had high values
T4 sequence (whole entry): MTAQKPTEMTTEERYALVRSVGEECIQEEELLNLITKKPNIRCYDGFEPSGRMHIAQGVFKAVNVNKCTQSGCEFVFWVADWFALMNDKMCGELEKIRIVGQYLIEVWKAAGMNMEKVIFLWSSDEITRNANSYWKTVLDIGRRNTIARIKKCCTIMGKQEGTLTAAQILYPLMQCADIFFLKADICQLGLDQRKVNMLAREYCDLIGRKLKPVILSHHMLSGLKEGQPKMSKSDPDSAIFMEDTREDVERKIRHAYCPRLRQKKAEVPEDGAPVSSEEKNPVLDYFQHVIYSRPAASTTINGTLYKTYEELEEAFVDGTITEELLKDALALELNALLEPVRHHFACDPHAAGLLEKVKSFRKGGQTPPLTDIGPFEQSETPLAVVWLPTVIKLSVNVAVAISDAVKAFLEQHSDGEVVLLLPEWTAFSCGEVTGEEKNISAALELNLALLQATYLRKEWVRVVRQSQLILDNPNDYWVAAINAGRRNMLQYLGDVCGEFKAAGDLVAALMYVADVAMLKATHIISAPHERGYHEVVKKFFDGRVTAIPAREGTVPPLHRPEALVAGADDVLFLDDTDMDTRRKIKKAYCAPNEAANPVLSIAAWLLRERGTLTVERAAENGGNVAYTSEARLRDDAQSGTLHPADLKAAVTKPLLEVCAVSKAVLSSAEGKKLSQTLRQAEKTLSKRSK

[8] = target: T4, Tyrosyl-tRNA synthetase, putative (Trypanosoma cruzi (strain CL Brener)); assay: Trypanosoma cruzi tyrosyl tRNA synthetase (TcYRS) SOP; type: functional; conditions: 30 µM
[9] = target: Chromo domain-containing protein 1 (Saccharomyces cerevisiae (strain ATCC 204508 / S288c) (Baker's yeast)) (UniProt P32657); assay: ScCHD-1 Enzyme Inhibition Assay; type: functional; conditions: 30 µM; note: in the data most compounds retested in dose-response had high values
Chromo domain-containing protein 1 (Saccharomyces cerevisiae (strain ATCC 204508 / S288c) (Baker's yeast)), sequence (P32657 whole entry, the tested form may be a part): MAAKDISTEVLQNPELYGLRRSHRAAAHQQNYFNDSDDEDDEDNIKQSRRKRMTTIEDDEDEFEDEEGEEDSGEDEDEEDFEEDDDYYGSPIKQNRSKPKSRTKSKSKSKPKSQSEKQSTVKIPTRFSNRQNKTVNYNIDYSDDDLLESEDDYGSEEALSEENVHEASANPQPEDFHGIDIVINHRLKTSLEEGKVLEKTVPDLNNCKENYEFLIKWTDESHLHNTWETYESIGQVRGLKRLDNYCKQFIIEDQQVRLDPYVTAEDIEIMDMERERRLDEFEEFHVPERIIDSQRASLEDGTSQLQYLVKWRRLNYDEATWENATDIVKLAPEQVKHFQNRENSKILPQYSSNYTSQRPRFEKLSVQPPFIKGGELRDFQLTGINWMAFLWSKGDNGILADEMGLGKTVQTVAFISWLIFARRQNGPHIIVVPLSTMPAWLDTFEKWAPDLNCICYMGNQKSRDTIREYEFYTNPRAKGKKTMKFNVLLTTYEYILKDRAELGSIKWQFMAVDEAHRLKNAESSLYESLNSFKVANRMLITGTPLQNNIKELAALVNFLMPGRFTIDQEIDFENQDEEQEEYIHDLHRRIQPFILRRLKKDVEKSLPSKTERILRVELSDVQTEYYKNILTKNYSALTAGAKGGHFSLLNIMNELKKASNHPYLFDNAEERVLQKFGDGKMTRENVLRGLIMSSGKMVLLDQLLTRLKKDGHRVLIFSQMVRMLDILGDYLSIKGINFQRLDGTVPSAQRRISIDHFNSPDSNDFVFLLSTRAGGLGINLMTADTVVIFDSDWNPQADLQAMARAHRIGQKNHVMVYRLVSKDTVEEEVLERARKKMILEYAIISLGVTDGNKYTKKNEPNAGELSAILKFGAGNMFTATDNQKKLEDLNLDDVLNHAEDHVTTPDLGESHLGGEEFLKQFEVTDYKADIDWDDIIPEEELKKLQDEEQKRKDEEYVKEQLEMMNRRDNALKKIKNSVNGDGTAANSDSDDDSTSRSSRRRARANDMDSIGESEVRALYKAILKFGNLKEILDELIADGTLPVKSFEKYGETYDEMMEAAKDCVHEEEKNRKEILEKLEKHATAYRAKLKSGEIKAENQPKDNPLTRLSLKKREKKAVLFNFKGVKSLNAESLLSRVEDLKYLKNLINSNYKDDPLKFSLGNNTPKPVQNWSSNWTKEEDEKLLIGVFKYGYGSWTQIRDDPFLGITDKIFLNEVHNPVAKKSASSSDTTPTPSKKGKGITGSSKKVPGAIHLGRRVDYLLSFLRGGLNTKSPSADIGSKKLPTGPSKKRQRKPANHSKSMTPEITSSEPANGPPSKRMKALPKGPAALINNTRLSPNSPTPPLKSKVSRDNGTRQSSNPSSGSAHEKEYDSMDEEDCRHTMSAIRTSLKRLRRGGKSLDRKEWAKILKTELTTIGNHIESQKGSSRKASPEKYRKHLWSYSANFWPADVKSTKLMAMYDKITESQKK

| Structure (SMILES) | Percent Effect [1] | Percent Effect [2] | Percent Effect [3] | Percent Effect [4] | Percent Effect (Trypanosoma cruzi) | Percent Effect [5] | Percent Effect [6] | Percent Effect (Homo sapiens) | Percent Effect [7] | Percent Effect [8] | Percent Effect [9] |
| --- | --- | --- | --- | --- | --- | --- | --- | --- | --- | --- | --- |
| CNc1cc(C)nc(C2CN(Cc3cc[nH]n3)CCO2)c1 (stereo not given) | -2.72% | 1.35% | 11.4% | -2.27% | -7.51% | -6.26% | -0.156% | -17.5% | 0% | 3.9% | -10.1% |
| Cn1cccc1CNC(=O)CCCc1nnc2ccccn12 | -4.97% | 6.67% | -2.6% | 1.09% | 3.14% | -8.28% | 12.4% | -1.85% | 3.17% | 2.56% | -6.43% |
| CC(C)[C@H](NC(=O)NC1CCS(=O)(=O)C1)C(=O)Nc1cccnc1 (stereo not given in full) | 1.55% | 9.33% | -0.824% | -4.96% | -3.34% | -8.28% | 13.1% | 17.4% | 3.17% | 12.8% | -7.36% |
| O=C1COC2(CCN(Cc3ccccn3)CC2)CN1CC1CC1 | 0.889% | 2.6% | 17.2% | 2.67% | -4.83% | -1.94% | -3.13% | 9.22% | 1.06% | 3.85% | -1.35% |
| Cc1cnn(CC2CCCN2Cc2nc3ccccc3n2C)c1 (stereo not given) | -1.76% | -10.1% | -1.75% | 3.88% | 8.4% | 1.9% | -1.23% | -22.9% | 9.36% | 13.9% | -3.16% |
| CNS(=O)(=O)c1ccc(C(=O)NCCNc2ncccn2)cc1 | -3.65% | 10.5% | -2.1% | -1.6% | -2.52% | -1.08% | 7.36% | -4.68% | 6.4% | 23.5% | -3.3% |
| N#Cc1ccnc(N2CCC(c3nccn3Cc3cscn3)CC2)c1 | -1.75% | 13.3% | 2.35% | 5.36% | 3.8% | 0% | 15.5% | 21.8% | 4.92% | 13.6% | -7.45% |
| COc1ccc(CNC(=O)N(Cc2ccc(F)cc2F)C2CC2)cn1 | -6.72% | 15.2% | -2.76% | 9.29% | 5.95% | -0.76% | 0.737% | 8.63% | 3.45% | 21.5% | -7.42% |
| O=C(NS(=O)(=O)c1ccccc1Cl)c1cccc2c1OCCO2 | -5.38% | 5.48% | -3.79% | 16.7% | 3.53% | 8.64% | 10.7% | 7.24% | -10.8% | -10% | 96.7% |
| Cc1csc(C2CCCCN2C(=O)CN(C)Cc2ccccc2)n1 (stereo not given) | -1.2% | -1.27% | 11% | 7.48% | -1.33% | 3.23% | 0.515% | -0.936% | 1.04% | 2.53% | 7.65% |
| O=C(NCCc1ccccn1)NC1CCN(c2ncccn2)CC1 | -2.63% | 16.4% | 1.28% | 3.94% | -1.59% | 2% | 12.9% | -1.99% | 9.38% | 23.5% | -4.07% |
| COc1cc(C)nc(N2CCN(C(=O)c3ccc(Cl)o3)CC2)n1 | -3.23% | 2.7% | -4.07% | -1.86% | 2.17% | -0.802% | -3.06% | -0.0966% | 2.46% | 3.7% | 1.52% |
| COc1cccc(CN2C[C@@H]3COC[C@]3(COCc3ccncc3)C2)c1 | -5.26% | 8.11% | 5.1% | -1.02% | 6.94% | -4.14% | 14.6% | 5.58% | 2.16% | 10.3% | -0.65% |
| COc1ccc(NC(C)C(=O)NCCc2cccs2)cc1F (stereo not given) | -7.72% | -2.74% | -49.8% | 6.34% | -3.92% | 0% | 15.3% | 14.2% | -1.07% | -5% | -3.93% |
| Cn1ccc(C(=O)NC2CCN(c3ncccn3)CC2)cc1=O | -2.08% | 13.5% | -7.39% | 7.92% | -0.0943% | 0.401% | 9.73% | 5.6% | 1.48% | 11.1% | -9.93% |
| CCN(c1ccc(C(=O)N2CCCC(C)C2)cc1)S(=O)(=O)CC (stereo not given) | -1.59% | -4.17% | 8.62% | -2.11% | 0.0972% | -3.09% | 9.3% | 23.2% | -2.1% | -7.69% | 1.02% |
| COCCN1C[C@@H]2CN(Cc3ccsc3)CCC[C@]2(C(=O)O)C1 | 0.995% | 10.4% | 4.76% | -2.5% | -5.23% | 11% | 16.5% | 13.1% | 4.23% | 14.1% | -4.97% |
| O=C(Cn1cc(C(=O)O)ccc1=O)Nc1ccc(Cl)cc1F | -1.04% | 20% | -5.95% | 0.752% | 1.38% | -4.75% | 10.7% | 9.59% | 7.41% | 10.3% | -12% |
| c1cncc(OCc2noc3c2CN(Cc2ccoc2)CC3)c1 | -1.69% | 22.7% | -8.08% | -0.376% | 3.93% | -2.99% | 22.7% | 8.21% | 5.29% | 15.4% | -11.2% |
| c1cnc(-c2cnc(N3CCSCC3)nc2C2CCCO2)cn1 (stereo not given) | -4.61% | 6.76% | 9.87% | 3.27% | -5.53% | -1.16% | 9.98% | 10.7% | 1.07% | 6.49% | -13.3% |
